# Assay outcomes deposited in PubChem by National Center for Advancing Translational Sciences (NCATS).
# HTT aggregate = mutant huntingtin aggregation inhibition; PC12 HttQ103-GFP aggregates, Acumen cytometry, 40 h; Potency, µM (top dose mostly 46.1 µM), without a hit: top-dose activity change, negative = inhibition, hits mostly inhibitors; hit rate 1.1% among 220,000; AID 1688; further: potency means the concentration at half of the fitted maximal effect; on the % scale 0 is the no-effect control and ±100 the full control effect; nearly all actives have a fitted effect of over 60% in size
#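 Read-out: GFP aggregate count by laser scanning cytometer (488 nm excitation, 500-530 nm emission, 1–25 µm objects >6 SD above background). Cells: PC12, inducible HTTex1-Q103-GFP, 100 nM tebufenozide; compounds titrated.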
# PNC assembly inh = blocks assembly of the perinucleolar compartment | hit rate 3.1% among 140,000 | PC3M PTB-GFP, PNC prevalence imaging, 16 h; hits give low values | activity change (PNC), negative = inhibition, % at 10 µM;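 active means readout at or below -70, meaning at least 70% loss of cells showing the perinucleolar compartment, a nuclear body marking cancer cells; inconclusive means readout between -30 and a set limit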;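 further: plate controls were DMSO wells for no effect and camptothecin positive control wells for full effect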
#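 PC3M cells stably expressing PTB-GFP, 750–1000 cells/well, treated 16 h at 37 °C with compound (23 nl of library stock), in duplicate. After paraformaldehyde fixation and Hoechst stain, imaged at 20x; PNC prevalence scored by image analysis.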
# HPGD block = HPGD (human) dehydrogenase inhibition | P15428 | purified HPGD, NADH fluorescence kinetic, PGE2 substrate | Potency, µM, for the others: at the top dose activity change, negative = inhibition, most hits filed as inhibitors | hit rate 4.3% among 150,000 | AID 894; active means well fitted inhibition curve with a large enough effect, not every such curve was filed as active; inconclusive means small, poorly fitted or top-dose-only effect, or another doubt; inactive means no such curve, though single readings can be large or run the other way; further: potency means the concentration at half of the fitted maximal effect; on the % scale 0 is the no-effect control and ±100 the full control effect
#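 NADH formation kinetics: reaction with 30 uM PGE2 and 1 mM NAD+ (final), 20 nM enzyme, Tris-HCl pH 8 with Tween 20, after 15 min compound preincubation at room temperature. Fluorescence change, last versus first of five reads.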
# CBFb RUNX1 block = CBF-beta/RUNX1 interaction disruption | Q01196+Q13951 | AlphaScreen CBFb-His/RUNX1-biotin binding, biochemical | Potency, µM (highest dose often 59.8 µM), inactives show at the top dose activity, negative = inhibition, actives largely listed as inhibitors | 230,000 tested, under 10 active | AID 1477; further: % of control where 0% means no effect
# Target sequence (Q01196 whole entry, looked up): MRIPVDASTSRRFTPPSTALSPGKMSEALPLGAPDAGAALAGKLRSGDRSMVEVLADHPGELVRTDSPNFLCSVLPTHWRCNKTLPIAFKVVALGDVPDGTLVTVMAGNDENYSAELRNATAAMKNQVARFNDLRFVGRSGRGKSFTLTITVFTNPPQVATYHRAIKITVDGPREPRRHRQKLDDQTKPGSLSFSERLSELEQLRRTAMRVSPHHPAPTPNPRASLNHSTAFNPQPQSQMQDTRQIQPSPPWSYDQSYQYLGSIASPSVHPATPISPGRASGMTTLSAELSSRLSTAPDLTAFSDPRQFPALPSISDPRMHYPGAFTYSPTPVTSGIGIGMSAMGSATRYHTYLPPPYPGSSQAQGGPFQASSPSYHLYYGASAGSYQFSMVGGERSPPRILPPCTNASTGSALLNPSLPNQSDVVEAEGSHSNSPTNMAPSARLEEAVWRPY
# Target sequence (Q13951 whole entry, looked up): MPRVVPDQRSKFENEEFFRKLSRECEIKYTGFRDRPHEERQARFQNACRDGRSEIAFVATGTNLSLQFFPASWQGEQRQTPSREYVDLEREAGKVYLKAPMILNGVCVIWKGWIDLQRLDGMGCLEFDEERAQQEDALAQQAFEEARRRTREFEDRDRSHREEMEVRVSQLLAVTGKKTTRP
#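 Interaction loss through any mechanism counts as activity. Pre-formed complex of His-CBF-beta and biotin-RUNX1 (30 nM apiece) is incubated with compound 15 min, then with 50 ng nickel and 50 ng streptavidin beads for 90 min before AlphaScreen detection.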
# HTT cytoprotect = protects HTT-Q103 PC12 cells, measured by ATP; Potency, µM (doses to about 56.4 µM), for the others: cytoprotection (ATP increase), actives largely listed as activators; AID 1471; PC12 HTT-Q103 induced, cytoprotection, ATP luminescence, 40 h; hit rate 0.14% among 230,000; further: potency means the concentration at half of the fitted maximal effect; % of control where 0% means no effect; nearly all actives have a fitted effect of over 45% in size
#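 PC12 cells with ecdysone-inducible HTT exon 1 Q103-GFP, induced with 100 nM tebufenozide and co-treated with library compounds in a dose series (1536-well, 1500 cells/well). Cytoprotection read as ATP content by ATPlite luminescence.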
# ALDH1A1 inh = ALDH1A1 (human) enzyme inhibition; P00352; Purified ALDH1A1, NADH fluorescence, propionaldehyde substrate; Potency, µM (titrated, usually from 75.3 µM), inactives show top-dose activity, negative = inhibition, usual class: inhibitors; hit rate 7.3% among 220,000; active means well fitted inhibition curve with a large enough effect, not every such curve was filed as active; inconclusive means small, poorly fitted or top-dose-only effect, or another doubt; inactive means no such curve, though single readings can be large or run the other way;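 further: potency means the concentration at half of the fitted maximal effect; plate controls were no enzyme wells and a reference inhibitor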
# Active calls of the source: *; ? = inconclusive; nt = not tested or not shown; ! = not confirmed by another sample; [ ] = dose if it differs, or a comment. The list is not random: actives were taken first. Their share in the collection is about 11%. Unless noted, the call rests on the fitted dose curve; in most records, active means well fitted curve in the direction sought with a large enough effect; inconclusive means small, poorly fitted or top-dose-only effect, or another doubt; inactive means no such curve, though single readings can be large; an effect the other way counts as inactive or inconclusive.
SMILES,HTT aggregate,PNC assembly inh,HPGD block,CBFb RUNX1 block,HTT cytoprotect,ALDH1A1 inh
COc1ccc(/C=C/C(=O)c2cccs2)c(OC)c1,nt,nt,?,-3%[21.7 µM],?,?
CCCSc1nc(N2CCOCC2)c2c(c1C#N)CCCC2,-10%,25,nt,7%,-55%,14µM*
CCCCCCCCCCCCCCC/C=C\[C@H](O)[C@@H](NC(=O)CCCCCCCCCCCCC)OC (tested in a mixture with another compound),nt,nt,nt,nt,-8%[1.9 µM],nt
Cc1nc(NC(C)(C)CO)c([N+](=O)[O-])cc1[N+](=O)[O-],-20%,-119*,-5%,0%,nt,3%
CCN1C(C)=C(C)S/C1=C1\SC(=S)N(C2CCCCC2)C1=O,?,nt,nt,5%,-73%[10 µM],-8%
O=C(OCC(=O)N1CCCc2ccccc21)c1cncc(Br)c1,26%,-4,nt,-2%,-8%[10 µM],-20%
Cc1ccc(NC(=O)c2ccc(CSc3nnc(C)s3)cc2)cc1,10%,-100*,-14%,4%,-19%,?
COc1cc(/C(C)=N/NC(=O)CSc2nncn2C)ccc1OCc1ccccc1Cl,14%,-8,-22%,2%,nt,5µM*
O=C(CSc1cccc[n+]1[O-])Nc1ccc([N+](=O)[O-])cc1Cl,-2%,nt,nt,3%,4%[10 µM],8%
O=C(O)c1ccc(Cl)c(NC(=S)NC(=O)c2ccccc2[N+](=O)[O-])c1,-3%,nt,nt,9%,9%,22µM*
CC[C@H](C)[C@H](NC(=O)[C@H](Cc1ccc(O)cc1)NC(=O)CNC(=O)[C@@H]1CCCN1C(=O)[C@H](CC(=O)O)NC(=O)[C@@H](N)CS)C(=O)NCC(=O)N[C@@H](CO)C(=O)N[C@@H](CCCN=C(N)N)C(N)=O,nt,nt,nt,4%,nt,nt
Cc1nc2sccc2c(=O)n1N,-22%,nt,nt,11%,3.5µM*,6%
Cc1cc(C)c2[nH]c(O)c(N=NC(=S)NCC3CCCO3)c2c1 (stereo not drawn),-21%,-12,-15%,-1%,-13%[10 µM],0.079µM*
Cc1ccc(N2C(=O)C3ON(c4ccccc4)C(c4ccncc4)C3C2=O)cc1 (stereo not drawn),1%,-30,-27%,12%,11%,2.5µM*
CC1CCCCN1C(=O)CSc1nnc(-c2c[nH]c3ccccc23)o1 (stereo not drawn),-2%,-26,-18%,4%,-23%,25µM*
O=C(NCc1cccnc1)/C(=C\c1ccc(-c2ccc(Br)cc2)o1)S(=O)(=O)c1ccccc1,1%[9.22 µM],?,-16%,?,-11%[10 µM],3.5µM*
CCOC(=S)SCC(=O)N1CCc2cc(OC)ccc2C1C1C(=O)CCCC1=O (stereo not drawn),?,-99*,-5%,-11%,3%[10 µM],11%
Cc1sc2ncnc(SCC(=O)N3CCCC3=O)c2c1C,-11%,-97*,25µM*,6%,-13%[10 µM],0.1µM*
OC(COc1ccccc1)CN1CCOCC1 (stereo not drawn),2%,-100*,-14%,1%,-4%[10 µM],10%
CNC(=S)Nc1ccc(N2CCN(c3ccc(C(F)(F)F)cn3)CC2)nc1,15%[9.22 µM],nt,nt,0%,1%[10 µM],4%
Cn1c(=O)c2c(nc(N3CCN(c4ccccn4)CC3)n2Cc2ccccc2Cl)n(C)c1=O,14%,83,-12%,-1%,-23%,1.1µM*
Cc1c2c(n3c(nc4ccccc43)c1C#N)N(c1ccccc1)CC2,-5%,-95*,-23%,13%,nt,?
Cc1ccccc1NC(=O)C(C)n1c2ccccc2c2nc(=O)cc(C)n21 (stereo not drawn),0%[9.22 µM],nt,nt,8%,8%[10 µM],nt
COc1ccc(NS(=O)(=O)c2cccc(NC(=O)c3ccc(S(=O)(=O)N4CCCCCC4)cc3)c2)cc1,?,-112*,-13%,-4%,36%[0.074 µM],?
CCS(=O)(=O)Nc1ccc(C(=O)c2ccccc2)cc1,-26%,-23,0.28µM*,9%,-3%[1.9 µM],-10%
SMILES,HTT aggregate,PNC assembly inh,HPGD block,CBFb RUNX1 block,HTT cytoprotect,ALDH1A1 inh
COC(=O)c1ccc(CNC(=O)COC(=O)CC23CC4CC(CC(Br)(C4)C2)C3)cc1,-1%,?,-26%,-27%,4%[10 µM],13µM*
C=CCn1c(O)c(N=NC(=S)Nc2ccccc2C)c2cc(S(=O)(=O)N3CCOCC3)ccc21,-13%,?,-25%,5%,nt,10µM*
Cn1c(=O)c2nc(NCc3ccccc3)cnc2n(C)c1=O,1%[9.22 µM],?,-19%,3%,-12%[10 µM],-12%
O=C(c1cccnc1)N1N=C2CCCCCC2C1(O)C(F)(F)F (stereo not drawn),nt,nt,nt,-3%,nt,?
CCCC(=O)N(C)c1nnc(-c2ccc(OC)cc2)s1,-7%,-8,-17%,1%,-37%,28µM*
CC(C)(C)c1ccccc1NC(=O)NC1CCN(Cc2c(F)cccc2Cl)CC1,-5%[9.22 µM],nt,nt,12%,1%[10 µM],-1%
CC(C)c1nc2oc3c(NCCO)ncnc3c2c2c1COC(C)(C)C2,14%[9.22 µM],nt,nt,12%,20%[10 µM],nt
Cc1cc(C)c2c(N)c(S(=O)c3ccc(C(C)(C)C)cc3)sc2n1 (stereo not drawn),-21%,-15,-27%,5%,23%,?
CCOc1ccccc1-c1nn2c(Cc3ccccc3)nnc2s1,-1%[9.22 µM],12,?,1%,-30%,?
CC(Oc1ccc(Cl)cc1Cl)C(=O)Nn1cnnc1 (stereo not drawn),-4%,-119*,4%,4%,15%[10 µM],5%
COc1ccccc1N1CCN(Cc2cc(=O)n3ccsc3n2)CC1,20%,-16,-4%,-3%,21%,7%
O=S(=O)(NC1CCCC1)c1ccc(S(=O)(=O)NC2CCCC2)cc1,-17%,?,-12%,-1%,-4%,-7%
COc1cc2c(cc1O)CCC1C2CC[C@]2(C)[C@@H](O)CC[C@@H]12 (stereo partly drawn),nt,nt,-10%,6%,nt,-2%
COc1ccc(Oc2coc3cc(OC(=O)/C=C/c4ccccc4)ccc3c2=O)cc1,-9%,-81*,-1%,4%,29%[10 µM],6%
Cc1noc(C)c1C(=O)N1CCC2(CC1)CN(Cc1cc(C(F)(F)F)cc(C(F)(F)F)c1)C2,nt,nt,1%,nt,-29%,1%
CCOc1ccc2cc(C#N)c(SCC(=O)N3CCOCC3)nc2c1,0%,?,?,8%,2%[10 µM],3.5µM*
Cc1ccc(C(=O)CSc2nnc(-c3c[nH]c4ccccc34)o2)cc1,-11%,0,-10%,11%,26%[10 µM],5%
O=C(Nc1ccc(F)cc1Cl)c1ccc2c(=O)n3c(nc2c1)CCCCC3,16%,?,4%,1%,-13%,-10%
Cc1cc2oc(=O)cc(Cn3ncc(Cl)c(Cl)c3=O)c2cc1Cl,?,nt,nt,11%,-196%,0.079µM*
CC(OC(=O)c1nn(C)c(=O)c2ccccc12)C(=O)NCc1ccc2c(c1)OCO2 (stereo not drawn),2%,-23,20µM*,5%,-15%[10 µM],?
CCCC(=O)Nc1ccc(C(=O)NNC(=O)c2ccccc2Br)cc1,9%,-1,28µM*,8%,6%,?
Cn1c(=O)c2c(nc(CN3CCN(c4ccccc4F)CC3)n2CCCc2ccccc2)n(C)c1=O,nt,nt,nt,nt,-24%[0.074 µM],nt
